Compound activity from PubChem BioAssay.
A selection: hits, their analogues and other compounds. The true share with any hit is near 3.5%.
CHRM1 PAM – human M1 muscarinic receptor positive allosteric modulators, primary screen, CHO-K1 cells, Fluo-8 calcium fluorescence, 1536-well | Muscarinic acetylcholine receptor M1 (Homo sapiens), P11229 | CHO-K1 hM1, ACh EC20; 0% = ACh EC20, 100% = maximal ACh | activation, % at 3 µM | 0.088% of 360,000 active; in the data active = activation above about 19%, passing the limit was not always enough
ATG4B inhibitor – ATG4B protease inhibitors, primary screen, biochemical, fluorescence, uHTS; Cysteine protease ATG4B (Homo sapiens), Q9Y4P1; ATG4B cleavage of LC3-PLA2, NBD-HPC fluorescence, 1 h; inhibition, % at 8.33 µM; 0.51% of 340,000 active; in the data active = inhibition above about 40%
Target sequence (Q9Y4P1 whole entry, looked up): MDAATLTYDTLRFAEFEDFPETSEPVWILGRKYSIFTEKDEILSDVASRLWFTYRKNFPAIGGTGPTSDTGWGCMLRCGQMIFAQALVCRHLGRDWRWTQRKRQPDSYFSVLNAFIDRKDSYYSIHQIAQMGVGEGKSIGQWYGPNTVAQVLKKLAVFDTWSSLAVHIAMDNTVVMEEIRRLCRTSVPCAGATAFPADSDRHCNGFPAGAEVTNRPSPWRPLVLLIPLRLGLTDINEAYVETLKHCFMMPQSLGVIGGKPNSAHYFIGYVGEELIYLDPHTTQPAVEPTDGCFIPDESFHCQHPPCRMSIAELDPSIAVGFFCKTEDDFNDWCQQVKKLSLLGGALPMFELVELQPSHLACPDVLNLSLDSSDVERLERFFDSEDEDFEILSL
Myeloid diff MLP – induction of myeloid progenitor differentiation, primary screen, cell-based, flow cytometry, MLPCN library; ER-HoxA9 myeloid progenitors, lysozyme-GFP differentiation; calls only at 10 µM; 1% of 360,000 active; AID 624256, 2012;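 active = normalized GFP-positive differentiation at or above the plate's own cutoff, the solvent-only control mean plus 3 SD; inconclusive = no clear call, values can overlap the other calls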;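 note: cells exposed to compound for four days before flow analysis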
SKN-1 inh – suppressors of acrylamide-induced Pgst-4::GFP reporter in worms, primary screen, SKN-1 inhibitor project, whole organism, uHTS, GFP/RFP fluorescence ratio, strain VP596. C. elegans VP596 Pgst-4::GFP/RFP ratio, 24 h. inhibition, % at 21.8 µM. 0.49% of 360,000 active;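 active = interference check ratio from 0.5 to 1.5 plus GFP to RFP signal ratio inhibition reaching or exceeding a fixed threshold, cut at about 30% in these data, passing the limit was not always enough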
CHRM1 agonist – human M1 muscarinic receptor agonists, primary screen, Fluo-8 calcium fluorescence, CHO-K1 cells, HTS. Muscarinic acetylcholine receptor M1 (Homo sapiens), P11229. CHO-K1 hM1, agonist mode; 0% DMSO, 100% acetylcholine EC100. activation, % at 3 µM. 0.33% of 360,000 active;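 active = activation above the run's mean compound activation plus 3 SD, cut at about 16% in these data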;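 note: peak over basal fluorescence ratio within a 140 s kinetic read after compound addition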
CHRM1 antagonist – human M1 muscarinic receptor antagonists, primary screen, CHO-K1 cells, Fluo-8 calcium fluorescence, 1536-well. Muscarinic acetylcholine receptor M1 (Homo sapiens), P11229. CHO-K1 hM1, ACh EC80 antagonist. inhibition, % at 3 µM. 1.3% of 360,000 active;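 active = percent inhibition above its own plate's cutoff, namely the mean of that plate's compound wells plus 3 SD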;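 note: peak over basal fluorescence ratio during 140 s after agonist addition; 0% = ACh EC80 plus DMSO and 100% = DMSO alone without agonist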
Active calls of the source: *; i = inactive; ? = inconclusive; . = no result shown; + = active, no number.

SMILES	CHRM1 PAM	ATG4B inhibitor	Myeloid diff MLP	SKN-1 inh	CHRM1 agonist	CHRM1 antagonist
CN1CCC(=C2c3ccccc3CCc3sccc32)CC1	-26	3	i	1	-4	98*
COC(=O)c1ccc(=O)n(Cc2ccco2)c1	11	-4	i	38*	-4	-11
Cc1ccc(OC(=O)c2sc3ncn(C)c(=O)c3c2C)cc1	8	7	i	4	2	-11
CSc1nsc(/C=C/Nc2ccc(Cl)cc2)c1C#N	0	-2	+	14	-3	6
CC1CCCCN1CC(=O)Nc1ccc(Oc2ccccc2)cc1 (stereo not drawn)	-25	-1	i	-6	-6	69*
CC1CCN(S(=O)(=O)c2ccc(C(=O)N3CCN(c4ccccc4F)CC3)cc2)CC1	4	6	i	-2	-5	-2
O=C(CSc1nc2ccsc2c(=O)n1NC(=O)c1ccccc1)NCc1ccco1	-1	2	i	5	-2	10
CCOC(=O)[C@]12CCCC=C1N(CCc1ccc(OC)c(OC)c1)C(=O)[C@H](CC(=O)NCC13CC4CC(CC(C4)C1)C3)C2	.	.	i	13	.	.
COc1ccc(OCC(=O)Nc2ccc(N3CCN(C(=O)c4ccccc4C)CC3)cc2)cc1	-6	-1	+	-4	3	11
CN1CCN(C2=C(Cl)C(=O)N(c3cccc(Cl)c3)C2=O)CC1	6	-11	i	6	-5	0
COc1ccc(C(=S)N2CCOCC2)cc1OC(=O)c1ccccc1	11	-6	i	16	1	-12
O=C(/C=C/Nc1ccc(F)cc1F)c1ccco1	3	5	i	45*	-2	4
CCCC(C(=O)NCC1CCCO1)N(Cc1ccccc1)C(=O)CNS(=O)(=O)c1ccccc1 (stereo not drawn)	5	-5	i	42*	-7	-13
COCCN=c1scc(-c2cc(OC)ccc2OC)n1/N=C/c1c[nH]c2ccccc12	8	-21	i	23	16*	6
Cc1cc(OCC(=O)Nc2ccncc2)cc(C)c1Cl	-13	6	i	5	2	30*
Cc1ccc(NC(=O)C(=O)c2c(-c3ccccc3)cc3ccccn23)cc1S(=O)(=O)N1CCOCC1	-8	0	i	7	-3	22
CCOC(=O)c1c(C)[nH]c(C)c1S(=O)(=O)NCCc1cccs1	3	-3	i	8	-5	2
Oc1[nH]c(=S)sc1/C=C1\C(c2ccccc2)=Nc2ccccc21	-1	99*	i	25	10	10
CN1CCCC(C#CC(O)(c2ccccc2)c2ccccc2)C1 (stereo not drawn)	-35	-8	i	0	-13	99*
CN1CCN(c2nc(-c3cccs3)cc(C(F)(F)F)n2)CC1	-21	0	i	14	-4	71*
COC(=O)c1cccc(C23CC4(C2)[C@H](CN(C)[C@@H]4c2ccccc2)C3c2ccc(C(F)(F)F)cc2)c1 (stereo partly drawn)	-6	-9	i	8	-10	11
CC1CCCN(S(=O)(=O)c2ccc(C(=O)Nc3nnc(-c4ccccc4Cl)o3)cc2)C1 (stereo not drawn)	-7	0	+	1	-3	5
CC(C(=O)OCC(=O)c1c(N)n(C)c(=O)n(C)c1=O)N1C(=O)c2ccccc2C1=O (stereo not drawn)	10	-6	i	3	-2	-7
COc1cc(/C=C/C(=O)CC(=O)/C=C/c2ccc(O)c(OC)c2)ccc1O	-20	49*	i	7	19*	24
COc1ccc(/C=C2\SC(=S)N(c3cccnc3)C2=O)cc1	2	-6	i	-14	4	3
SMILES	CHRM1 PAM	ATG4B inhibitor	Myeloid diff MLP	SKN-1 inh	CHRM1 agonist	CHRM1 antagonist
Oc1cc(-n2cccn2)c(O)cc1-n1cccn1	3	-2	i	20	-4	-7
COc1ccc(OC)c(/C=C2\NC(=O)NC2=O)c1	1	-9	i	2	-2	1
COc1cccc(CC2(CO)CCN(Cc3ccc(NC(C)=O)cc3)CC2)c1	-9	25	i	-5	-5	16
OC1(c2cccc(C(F)(F)F)c2)CCN(c2ncnc3c2[nH]c2ccc(F)cc23)CC1	-12	31	i	6	-1	36*
CN1CCC(=O)N([C@H](CSc2ccccc2)c2ccccc2)CC1	-18	-8	i	-5	-10	25
CCC(=O)N(CCc1ccc(OC)c(OC)c1)Cc1cc2ccc(C)cc2n2nnnc12	8	10	i	1	-5	-1
OCCCNc1ncnc2c1ncn2[C@H]1CN(Cc2ccco2)C[C@@H](CO)O1	17	.	i	-2	0	-12
CCOC(=O)c1c(NC(=O)COC(=O)c2cccnc2OCC)sc(C(=O)N(CC)CC)c1C	4	-2	i	-2	-1	-7
O=C(/C=C/c1ccccc1)Nn1cnnc1	1	-2	i	35*	-1	2
CCc1nc2ccc(C(=O)NCc3ccc(OC)cc3)cn2c1N(C)Cc1ccc(OC)cc1	-18	.	i	5	-8	15
O=S(=O)(Nc1ccc(N=Nc2ccc(O)c3ccccc23)cc1)c1ccccc1	3	25	i	9	-2	-2
CCCCOc1ccc(N2CC(C(=O)NCCc3ccc(OC)c(OC)c3)CC2=O)cc1 (stereo not drawn)	4	-11	i	3	-5	5
Cc1cccc(NC(=O)COC(=O)c2cccc3c2C(=O)c2ccccc2C3=O)c1C	-17	32	i	12	-7	29*
CC(C)c1ccc(C2(C)NC(=O)N(C(C)C(=O)Nc3ccc(N4CCOCC4)cc3)C2=O)cc1 (stereo not drawn)	5	-9	i	24	1	-3
CN(C)c1cc[n+](Cc2c(Cl)cccc2Cl)cc1	-21	-13	+	4	-5	80*
